The campaign covered roughly 53,000 sequences. About 3,700 (7%) were called active. This is one part of a sample in which actives are shown more often than they occur.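 Rule for the calls: active = gene knockdowns whose robust z-score for IL-1 alpha signal is at least 2 or at most -2, so actives lie on both sides; inactive = the rest.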

Experimental findings from PubChem BioAssay AID1508600 (Functional Genomics Laboratory (NCATS/FGL), 2020) are described below.

This experiment in a line: Components of the Cytosolic LPS Sensing Pathway: Gene Identification via Genome-wide siRNA Screen. To be noted: RAW264.7 macrophages, IL-1a HTRF, actives lie on both sides, screened at 100 nM (by protocol), cells primed 5 h with Pam3CSK4 first. An excerpt:
Non-canonical inflammasome activation by cytosolic LPS is a critical component of the host response to Gram-negative bacterial infection, however we lack a comprehensive understanding of the cellular processes that control this pathway. Here we describe a genome-wide siRNA screen to identify genes regulating the mouse macrophage IL-1 alpha response to cytosolic LPS.
RAW264.7 cells were maintained in complete DMEM media, comprising DMEM with 4.5 g/L glucose, 10% FBS (Gemini Bio-Products, West Sacramento, CA), 2 mM Glutamine (Lonza) and 20 mM HEPES (Lonza), hereafter complete DMEM.
The RNAi screen was conducted in 384-well format using the Ambion Silencer Mouse Genome siRNA Library (#4391425), which consists of three unique, nonoverlapping, nonpooled siRNAs for each of 17,000 gene targets. siRNA reagents ([…]) were stamped into 384-well white flat-bottom microplates (Corning, 3570) using a Velocity11 VPrep liquid handling system (Agilent) integrated into a BioCel robotic platform (Agilent) in columns 1-22, leaving columns 23-24 empty for negative (Ambion, Negative control #1) and positive (mouse Casp4) controls, respectively. The median value of each plate's negative control column was used to normalize sample wells, and the positive control was used to assess transfection efficiency and assay performance.
Lipofectamine RNAiMAX Transfection Reagent ([…]; Invitrogen) was added in […] serum-free, antibiotic-free media to plate wells using a Thermo Scientific Matrix WellMate and Microplate Stacker. Plates were incubated for 45 min at room temperature to allow for the sufficient formation of siRNA-lipid complexes. Cells were seeded at a density of 1x10^4 cells per well in 20 microL media containing 20% (vol/vol) FBS without antibiotics. The final concentration of siRNA in each well was 100 nM. Cells were cultured for 48h at 37 degrees C in 5% CO2 before addition of […] of TLR ligand Pam3CSK4 for 5 hours. The medium was then removed, replaced with […] growth media and cell were transfected with […] of LipidA and TransIT-TKO (Mirus) for 24 hour. At the end of the LipidA treatment, […] of supernatant was transferred to a 384 Greiner Bio-one non-binding low volume plate and […] of IL-1a HTRF reagent (Cisbio, 62MIL1APEH) was added and incubated at room temperature overnight. The plates were read on an EnVision plate reader (PerkinElmer). Cell viability was measured by adding 20ul Cell Titer Glo to the original plate and running a luminescence read on the EnVision. The quantified IL-1a signal for each siRNA gene-targeted well was divided by the median of the negative control wells and multiplied by 100 to achieve a negative control normalized value for each well/siRNA. This normalized value was then used to generate a robust z-score by first taking the log of each value and then by subtracting the median and dividing by the […].
(In TR-FRET formats the signal depends on donor and acceptor labels being close together.)
As for GCUUGAUUUUUGACAGAGATT against Mdh1b, the z-score is 1.48 (inactive).

In the case of GGAUGGGAAGACUACCCGATT against Camta2, the z-score was -2.62 (active).

Consider GCCAAUGACCCAAAUUCUATT against Ppip5k1, for which the z-score was 0.812 (inactive).

On to GGCUGGUUGGAAGGAAAAUTT against Ints6l, for which the z-score is 2.1 (active).

Turning to CCCUAACCUCAUUUCAUGUTT against Vmn1r63, the z-score is -1.01 (inactive).

Take GCAAAUGACUUCCAACAAUTT against Uqcrq: the z-score was 3.84 (active).

For CCUCAUAGGCUUGACAAUUTT against Exoc2, the z-score was -0.0626 (inactive).

GGGUCAUCCAAAUGGUUUGTT against Grm6: the z-score was 0.323 (inactive).

Take GGGUGAGACUUUUAUUAUUTT against Epdr1: the z-score is -0.468 (inactive).

Regarding GGUCUGGAAAACCAGCUUATT against D630039A03Rik, the z-score is 1.04 (inactive).

As for CGGAUUCAGUAUUAGCAAUTT against Ogt, the z-score was -2.4 (active).

As to GCACGGCCCUACUUUAUAGTT against Trim33, the z-score is -1.43 (inactive).

Regarding CCAAAGCUAGGUCAUUUUATT against Slc31a2, the z-score was 0.72 (inactive).

For the sequence GGUUCUGGUGGUGAAUGUGTT against Kcnd1, the z-score is -1.51 (inactive).

Turning to GGGUUCAUAUGUUUUGGAUTT against C130050O18Rik, the z-score was 1.38 (inactive).

Consider GCAAGAUACUGACCACUAGTT against Krt25, for which the z-score was 0.14 (inactive).

As for GCUAAUAACUGUUCACAUATT against Magi1, the z-score was 1.97 (inactive).

For the sequence CGGAACCAUAGGGAAUCAGTT against Cmc2, the z-score is 2.04 (active).

Turning to GGCAUCUUAUUUCUUGUUATT against Tbkbp1, the z-score was -0.56 (inactive).

As to GGUUAAUCUUAACAACAUCTT against Tmod1, the z-score was 0.266 (inactive).

For CCAAUUCACUUAGGAGCUGTT against Psma4, the z-score was -2.1 (active).

GGAACAUCUUUCUUCUCCATT against Abhd4: the z-score was -0.869 (inactive).

Regarding GGCAGAGCCAGAAAAAUUGTT against Slc30a1, the z-score was 0.306 (inactive).

Regarding GGAAACCAAAGAUAAACUCTT against Ccdc186, the z-score is 0.726 (inactive).

Regarding GGAACCAGGUAGCAGAUCUTT against Cdk2ap2, the z-score was -2.61 (active).

In the case of GCCACUCAGAGUGUGGAGUTT against Ddx20, the z-score is -0.95 (inactive).

For “GGCACCUAUGAGGUUCUAUTT against Sec16b”, the z-score is -0.615 (inactive).

For the sequence GGUUAUAGCAUCCUUAACUTT against Tmem208, the z-score was 1.06 (inactive).

As for CGUGUACCAGCUACCUAAGTT against Phc2, the z-score was -1.31 (inactive).

Take CGCAUGACCUUCCAGAUGCTT against Myoz1: the z-score is 0.49 (inactive).

Turning to GGCCAUAUCUUAAAGUUAATT against Hcfc1r1, the z-score is -0.246 (inactive).

For CCAGAAACACUAGUAAAGGTT against Dppa3, the z-score was -0.0972 (inactive).

Turning to GGCAAAGACGACCUCUCACTT against Vtcn1, the z-score is -1.56 (inactive).

Consider GGUUUCGUAUAAAUUCUCUTT against Ank, for which the z-score was 1.53 (inactive).

In the case of “GGCGAUACUUGGAAAAAUCTT against Nln”, the z-score is -0.508 (inactive).

On to CCCAGCACAUGCUAUCUCUTT against Zbtb21, for which the z-score is -2.6 (active).

For GCUCCUGGUCUCAUUUACATT against Taf9b, the z-score was -0.386 (inactive).

With CCAGACAUUUGAUAGCCAUTT against Fam241a, the z-score is -1.42 (inactive).

With UAGUCAUCUUCACUCUCCUTT against Olfr1249, the z-score is -0.907 (inactive).

Turning to GGGAGACUUCGAAUAUUUATT against Uroc1, the z-score was -0.183 (inactive).

In the case of GGAGGCAUGCCCUAUGAAUTT against Zfp11, the z-score was 1.4 (inactive).

For the sequence GGAGAGCAGUGAUAACCAGTT against Cracd, the z-score was 2.06 (active).

Turning to GGAAGCCACGGUCAUGUGUTT against Trim9, the z-score is 0.746 (inactive).

As for GGAUUUUUCCAUAAAAACCTT against B3galnt1, the z-score was 1.04 (inactive).

Take CCACCAUUCGGCUCUUUUGTT against Nupl2: the z-score is -0.822 (inactive).

For the sequence GGACCGGUGUAAGCUUCGATT against Hinfp, the z-score was 2.05 (active).

For GACCACACUCAUCCAGGCUTT against Gtpbp6, the z-score was 0.817 (inactive).

Take GGGUUGACCACUAUUUCUGTT against Olfr1338: the z-score is -1.06 (inactive).

GGUCAUCUCAGACCUCCUCTT against Pde6a: the z-score was -0.275 (inactive).

Consider GGAGAUUGUGAGAGCCAUGTT against Kcnab3, for which the z-score was -0.753 (inactive).

On to GGAUGCUGAAGUAAUAGUGTT against Tbc1d15, for which the z-score is 0.0714 (inactive).

With GGUGAAACUAAAAAUGGUCTT against Egfl6, the z-score is -1.07 (inactive).

CCCAUGGUCACUUAUAUAUTT against Jarid2: the z-score was 0.109 (inactive).

With GCAUGAAGUUGCACAUCCCTT against Cox8b, the z-score was -0.42 (inactive).

Consider GGUGAAUGAGGACUCUGGGTT against Dcps, for which the z-score is -1.07 (inactive).

On to GCUGUUCGUGAGGAUAACCTT against Yipf1, for which the z-score was 1.2 (inactive).

As for GGAAAUGUUGCCGUUGUCCTT against Mfsd8, the z-score is 2.13 (active).

Turning to GCUACUCAGUCAUUGAGCCTT against Tatdn2, the z-score is -1.85 (inactive).

Regarding CCAAUUAUGUGAGAAGUGATT against Snx24, the z-score was 0.463 (inactive).

As for GCUGUCAGAAAUCUUCGACTT against E2f4, the z-score is 2.65 (active).

For CCUACGAGGAUACUUACAATT against Kif18b, the z-score is 2.81 (active).

In the case of CUCAGAUAUUCUUUUCCCATT against Olfr142, the z-score was -1.25 (inactive).

Take GGAAUUUUCAAGGAACAAUTT against Il1rapl2: the z-score is -1.8 (inactive).

Turning to GCAUGCUAGAAGCUAAAAATT against Golga3, the z-score is 1.48 (inactive).

In the case of GGAAACUCCCUGAACCGGATT against Zcrb1, the z-score was 2.26 (active).

Consider GCAGAAGUUCAUUUUCCUATT against Olfr145, for which the z-score was 0.969 (inactive).

For the sequence GGACUUGGGUUUCAAUUCCTT against Ddx27, the z-score was -0.876 (inactive).

Consider GGGUUUUGAAACAUGCAGGTT against Cd44, for which the z-score is -1.54 (inactive).

For the sequence GGUGGCACAUAAGAAAUCCTT against Trim66, the z-score was -1.61 (inactive).

In the case of “GGUGGUACGCAGACUAAAUTT against Ulk1”, the z-score is 2.94 (active).

On to CCAUUGGAGGAUAAGUUUUTT against Mtm1, for which the z-score is -0.0988 (inactive).

Regarding GGGCUGAAGUGAAAACAGCTT against Mmp8, the z-score is -0.523 (inactive).

On to GGCAGAACUCAAAUUCUUGTT against AW209491, for which the z-score was -0.35 (inactive).

GGAGGAUAAGGAUACAGUATT against Cspg5: the z-score is 2.27 (active).

Regarding CGGGAGUAUCUGCUUCAGUTT against Ndufb4, the z-score is 0.336 (inactive).

For the sequence GGGCAAUUAUCUUUGUUAUTT against Olfr589, the z-score is -0.0712 (inactive).

On to “GGUCGUAAAAAUUGAAAUCTT against Lhcgr”, for which the z-score is 0.169 (inactive).

Consider GGAUGGUAACCAUCAUAUUTT against Vmn1r54, for which the z-score was -0.887 (inactive).

Take GGUGUACCAGCAUAGCUGUTT against Hps5: the z-score is 1.24 (inactive).

Regarding CCUAUGUAACACAAACAUUTT against Orc5, the z-score is 0.721 (inactive).

For the sequence GGAGAUGUUGGACUUCAUGTT against Nxnl2, the z-score was -2.42 (active).

For GGAUUCAAAGCUUCCUUUATT against Eras, the z-score is 0.115 (inactive).

As to GAUGAUUGACGACAUGGAATT against Rgs9bp, the z-score is 0.656 (inactive).

As to GGACAGAAUACGUGAGGAGTT against Septin5, the z-score was -0.427 (inactive).

Take AUAUCAGACUGACAUAGCATT against Obox5: the z-score was 2.47 (active).

In the case of GGAGAUGGCUAUAUUCUGATT against Lipa, the z-score was 0.0668 (inactive).

Regarding GGUUCAGAAUCAAUACGAGTT against Krt2, the z-score was -0.909 (inactive).

Turning to GGAAAGCUUCAGAAUCUAATT against Bckdk, the z-score was -0.365 (inactive).

With GCUCUCACCUUCAUUUGAATT against Tmem174, the z-score is -1.37 (inactive).

As for GGUCACCAGUACCUAUGGATT against Bricd5, the z-score is -2.17 (active).

As to GGUUAUUUCCCUGUUUUCATT against Olfr532, the z-score was 1.5 (inactive).

For GGUGAGUUUUGCUAAAAGUTT against Syp, the z-score was 0.783 (inactive).

As for GGAUGUCAGGACAAAACCATT against Olfr1335, the z-score is -2.51 (active).

GGGAAUAUGACUGAAUAUATT against Ss18: the z-score is -1.05 (inactive).

With GGUGAUGUUUUAUGGCAGGTT against Olfr1335, the z-score is 0.329 (inactive).

Consider GGGUAUGAUAUGUUAAUGATT against Ndufaf7, for which the z-score was -0.434 (inactive).

Regarding GGCUGGCUAUAAGAAAAAATT against Mrpl35, the z-score was -0.646 (inactive).

GGAGAAAGCCUUCCAAUUUTT against Kel: the z-score is -0.273 (inactive).

Take GGCAAUACGUAACAUGCCATT against Slc6a4: the z-score was -0.148 (inactive).

For CCACUGCACUGUAAAUCAATT against Glrx5, the z-score was -1.41 (inactive).

In the case of GGCGGUGUUUUACUACAAGTT against Capn7, the z-score is 3.99 (active).

For GCAUCAUAAUGGGAUGCUGTT against Qrfp, the z-score is -0.313 (inactive).

On to GGAGGCAUGAUAAGCUUCGTT against Pmm1, for which the z-score was -0.425 (inactive).

Consider “CCUCAGUUAUAGAUGAUCUTT against Rdh11”, for which the z-score was 0.319 (inactive).

Consider GGUCCAUUGCUAAAGACUGTT against Tcf19, for which the z-score was 0.0971 (inactive).

For the sequence GCAGGAUCCUGAAACCAUGTT against Lrrc14, the z-score is -2.09 (active).

GGAACAGCUAAAGUUGGGATT against Kcnj9: the z-score was 0.5 (inactive).

With “GGAGUGAUAGUCAUCAAUGTT against Olfr357”, the z-score is -0.464 (inactive).
